CYP2C9 activ = activators of human CYP2C9; P11712; recombinant CYP2C9, luciferin-H conversion, luminescence; hits give high values; factor 1 = untreated enzyme, 0 = blocked; activation factor at 5 µM; 96,000 tested, 1.4% active;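 active = activation factor of 2 or more for CYP2C9 at a 5 µM dose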;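 note: 0 = sulfaphenazole-blocked wells and 1 = vehicle-only wells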
Target sequence (P11712 whole entry, looked up): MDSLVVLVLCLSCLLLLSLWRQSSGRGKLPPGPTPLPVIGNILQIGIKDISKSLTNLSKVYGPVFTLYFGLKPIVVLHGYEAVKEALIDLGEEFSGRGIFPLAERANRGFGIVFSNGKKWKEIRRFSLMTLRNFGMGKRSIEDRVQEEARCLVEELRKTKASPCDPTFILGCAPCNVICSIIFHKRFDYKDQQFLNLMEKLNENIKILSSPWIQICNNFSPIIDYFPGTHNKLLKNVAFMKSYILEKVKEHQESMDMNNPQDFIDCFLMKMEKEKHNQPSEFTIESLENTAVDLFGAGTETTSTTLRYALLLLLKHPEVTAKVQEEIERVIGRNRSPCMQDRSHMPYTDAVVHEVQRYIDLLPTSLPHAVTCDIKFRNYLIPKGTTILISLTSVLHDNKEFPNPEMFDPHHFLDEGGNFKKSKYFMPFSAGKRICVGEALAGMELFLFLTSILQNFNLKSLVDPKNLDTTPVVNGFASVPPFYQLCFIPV
PTK2B oligo ant = blocks oligomerization of human Pyk2 in cells. z-score (the deposit names both 25 µM and 10 µM). AID 1347419. Q293 cells, Pyk2 FERM NanoBiT luminescence; hits give low values. 99,000 tested, 0.83% active;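 active = Z-score of -3 or lower, scaled per plate to the spread of control and sample wells; inactive = z-score above -3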;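 note: negative z-score means lost luminescence so less FERM oligomerization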
CYP2C9 inhib = human CYP2C9 inhibition; P11712; CYP2C9 Supersomes, luciferin-H conversion, luminescence; inhibition, % at 5 µM; 96,000 tested, 20% active;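 active = blocking of liver enzyme CYP2C9 beyond about 50% at 5 µM, limit read from the data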
CYP2C19 inhib = inhibitors of human CYP2C19 | P33261 | CYP2C19 Supersomes, luciferin-H EGE luminescence, 30 min | inhibition, % at 5 µM | 96,000 tested, 21% active | AID 778;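 active = CYP2C19 inhibition above a set limit at 5 µM in the primary screen, cut at about 50% in these data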;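 note: plate controls were negative control wells for no effect and 2.5 mM tranylcypromine positive control for full effect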
Cav3 T inh = inhibitors of human Cav3.2 T-type calcium channel | O95180 | Cav3.2-expressing cells, Fluo-4 calcium fluorescence FDSS; hits give low values | B-score at 10 µM | 100,000 tested, 4% active;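 active = single-dose well whose peak fluorescence ratio is a statistical outlier from its plate by either plate-standardised score or position-corrected B-score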
CYP2C19 act = increases human CYP2C19 enzyme activity. P33261. recombinant CYP2C19, luciferin-H EGE luminescence; hits give high values; 0 = fully inhibited enzyme, 1 = untreated enzyme. activation factor at 5 µM. 96,000 tested, under 10 active. AID 1025;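 active = activation factor of at least 2 at 5 µM in the primary screen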;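 note: 0 = wells with 2.5 mM tranylcypromine and 1 = vehicle-only wells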
* marks the source's active call; other numbers are inactive results; x = not tested or not shown. The list is not random: actives were taken first. Their share in the collection is about 27%.

SMILES	CYP2C9 activ	PTK2B oligo ant	CYP2C9 inhib	CYP2C19 inhib	Cav3 T inh	CYP2C19 act
O=C(CCc1ccccc1O)N/N=C/c1ccc(Sc2cccc3cccnc23)o1	0	-0.8	98.8*	48.9	-1.77	0.5
COc1ccc(C(=O)Nc2cccc(OC)c2)cc1	0.8	1.15	17.8	48.5	0.234	0.5
Cc1nc(NCc2ccco2)c2c(C)c(C)sc2n1	0.2	0.9	82.0*	77.0*	-2.93	0.2
CC(O)C1CCC2C3CC[C@H]4CC(O)CCC4(C)C3CC3(OCCO3)C12C (stereo partly drawn)	1	0.01	3.3	11.8	1.03	0.9
CCOc1cc(S(=O)(=O)NCc2ccccn2)c(C)cc1C	0.8	x	19.4	58.8*	x	0.4
O=C(CSc1nnc(-c2ccccc2Br)o1)N1CCc2ccccc2C1	1.1	2.16	-11.6	32.5	-1.31	0.7
CC1=N/C(=C\c2ccc([N+](=O)[O-])cc2)C(=O)N1c1ccc(Br)c(C)c1	0.7	-1.63	30.4	18.1	-0.0927	0.8
c1ccc(COc2ccc(Nc3ncnc4nc[nH]c34)cc2)cc1	0.7	x	31.7	25.8	0.445	0.7
Cc1csc(NC(=O)CSc2nnc(-c3ccc(S(=O)(=O)N4CCCC4)cc3)o2)n1	0.4	0.06	61.4*	30.9	0.577	0.7
O=C(NC1CCCCCC1)C1c2ccccc2C(=O)N1Cc1cccnc1 (stereo not drawn)	1	-0.57	2.3	52.2*	1.78	0.5
CCCCNC(=O)CSc1nnc(-c2c[nH]c3ccccc23)n1CC1CCCO1 (stereo not drawn)	0.6	2.35	44.2	52.6*	0.599	0.5
CCNC(=S)NNC(=O)c1cc(-c2cccc(C)c2)nc2ccccc12	0.5	0.27	51.8*	4.3	-2.47	1
Cc1ccnc(NS(=O)(=O)c2cccc3nsnc23)c1	0.9	-0.7	11.3	7.4	0.0964	0.9
O=C(NCCC1=CCCCC1)c1ccc2c(c1)N(Cc1ccccc1)C(=O)CS2	0.3	-1.28	74.8*	48.6	-3.9	0.5
O=C(c1ccccc1Br)N1CCN(c2ccccc2)CC1	0.7	0.1	32.8	59.7*	0.21	0.4
CC(C)CC1NC(=O)N(CC(=O)N2CCN(S(=O)(=O)c3ccccc3)CC2)C1=O (stereo not drawn)	1	0.57	-1.9	-3.2	-0.0255	1
CC(=O)Nc1ccc(OCC(=O)c2ccc(C)cc2C)cc1	1	0.47	-2.4	72.2*	-1.59	0.3
Cc1ccc(NC(=O)c2cc(=O)c3ccccc3o2)cc1	0.9	-0.65	6.8	30.1	1.86	0.7
Cn1c2c(c(=O)n(C)c1=O)CN(Cc1ccc3c(c1)OCO3)CN2	1.1	1.2	-9.3	1.5	0.142	1
CCOC(=O)N1CCC(n2c(SCC(=O)NCc3ccccc3)nc3ccccc3c2=O)CC1	0.5	-0.32	53.4*	59.6*	-1.06	0.4
NC(=O)[C@@H]1CCCNc2c(I)cc([N+](=O)[O-])cc2C(=O)N[C@@H](Cc2ccccc2)C(=O)N[C@@H](Cc2cnc[nH]2)C(=O)N1	x	x	x	x	0.442	x
Cn1nnnc1SCc1c(F)cccc1F	1	-0.58	1.4	25.6	-0.173	0.7
Cc1ccc(Nc2cc(C)nc(-c3ccccc3O)n2)cc1	0.4	-0.01	55.3*	20.0	0.0524	0.8
CCOC(=O)c1nnn(-c2nonc2-c2ccccc2)c1C	0.8	1.16	21.0	-2.8	-0.533	1
O=CN/C=C/c1cc(O)ccc1O	x	x	x	x	0.662	x
SMILES	CYP2C9 activ	PTK2B oligo ant	CYP2C9 inhib	CYP2C19 inhib	Cav3 T inh	CYP2C19 act
COC(=O)C1=C(CN2CCSCC2)NC(=O)NC1c1cc(C)ccc1C (stereo not drawn)	1	-1.53	-0.3	18.6	0.681	0.8
Cc1ccc(S(=O)(=O)N(CC(=O)NCCSc2ccccn2)c2cc(C)cc(C)c2)cc1	0.2	-1.75	79.3*	41.6	-6.42*	0.6
O=[N+]([O-])c1ccc(S(=O)(=O)NCCc2cn3ccccc3n2)cc1	x	x	x	x	-0.0556	x
COc1ccc2nc(NCCCNC(=O)c3cc(OC)c(OC)c(OC)c3)c(C#N)cc2c1	0.8	0.68	23.8	26.4	-1.23	0.7
O=C(C1CCCN(S(=O)(=O)c2cccc3nonc23)C1)N1CCN(c2ccccc2)CC1 (stereo not drawn)	0.4	0.18	60.0*	60.4*	-1.55	0.4
COc1ccc(CCn2nnnc2C(C(C)C)N2CCN(c3ncccn3)CC2)cc1OC (stereo not drawn)	0.3	0.28	71.7*	23.0	x	0.8
CC1(c2nnc(-c3ccc(F)cc3)o2)CC(c2ccc([N+](=O)[O-])cc2)=NO1 (stereo not drawn)	x	x	x	x	-0.0391	x
CCSC1=NC2(CCCCC2)Nc2sc3c(c21)CCCC3	0.3	-0.59	74.5*	62.7*	-1.32	0.4
Cc1ccc(NC(=O)CSc2nnc(NC(=O)CN3CCOCC3)s2)cc1	0.9	0.04	9.7	56.9*	0.0772	0.4
COCCCn1c(SCc2cccc(C(F)(F)F)c2)nc2cc(OC)c(OC)cc2c1=N	0.2	-1.77	82.0*	38.7	-0.555	0.6
Cc1cc(-c2ccccc2)nc(=O)[nH]1	1	-0.66	2.5	4.4	0.44	1
Cc1ccc(CN(CC(=O)N/N=C/c2ccccc2[N+](=O)[O-])S(=O)(=O)c2ccc(C)cc2)cc1	0.2	-1.42	84.7*	96.7*	-3.98*	0
COc1ccc(C(=O)CC(c2ccccc2)C2CCCCC2=O)cc1 (stereo not drawn)	0.3	-0.73	72.6*	20.3	-2.21	0.8
CCOc1ccc(-c2cn(CCC#N)cn2)cc1	0.6	1.93	41.2	65.0*	-0.0628	0.3
CCOc1ccc(NC(=O)CSc2nnc(CCNC(=O)c3ccc(OC)cc3)n2C)cc1	0.4	0.92	56.7*	32.6	0.341	0.7
O=S1CCCSC1c1cccnc1 (stereo not drawn)	1.1	-0.06	-5.0	-4.7	0.0177	1
CC1CCCC(C)N1CCNC(=O)CCn1nc(-c2ccccc2)ccc1=O (stereo not drawn)	1	x	-4.9	-15.5	x	1.2
O=C(COC(=O)c1ccccn1)Nc1ncc(C(F)(F)F)cc1Cl	0.8	0.96	19.8	35.0	0.409	0.7
CC1=C(C(=O)Nc2ccccn2)C(c2ccc(N(C)C)cc2)n2ncnc2N1 (stereo not drawn)	0.9	1.78	8.9	-3.3	0.0352	1
Cc1cc(Cl)ccc1NC(=S)NCc1ccccc1	0.8	-0.21	19.8	76.9*	-0.0675	0.2
COCCn1c(C)cc(C(=O)CSc2nc3ccccc3c(=O)[nH]2)c1C	1.8	0.07	-79.6	25.4	-0.0641	0.7
Cc1cc(C)nc(NC(=O)C(c2ccccc2)c2ccccc2)n1	0.3	0.12	70.7*	20.7	-0.188	0.8
O=C(NCCNS(=O)(=O)c1ccccc1)c1cc(OCC(F)(F)F)ccc1OCC(F)(F)F	0.9	-0.08	6.3	25.0	0.144	0.8
CCc1cc2c(NCCC(=O)O)nc(C)nc2s1	1	-0.07	-3.4	-2.5	0.228	1
